Reference: PubChem BioAssay

Test: small-molecule binders of probe aNOTCH3, primary screen, biochemical, small-molecule microarray, 635/667 nm fluorescence (AID 1120);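 note: probe is a biotin-tagged antibody raised against NOTCH3 rather than NOTCH3 protein; score merges spot fluorescence near 667 nm with spot signal to noise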
Conditions: higher = more signal
`CO[C@H]1O[C@H](CO)[C@@H](OC(=O)Nc2ccc(Oc3ccccc3)cc2)[C@H](OC(=O)Nc2ccccc2)[C@H]1OC(=O)Nc1ccccc1` gave a composite z-score of 0.295. Compound `O=C(CS)NCCCCCCNC(=O)[C@H]1C[C@H]2C(=O)NCC(=O)N2[C@H]1c1ccc(O)cc1` has a composite z-score of -0.25. With `COCCOC(=O)N1C(=O)[C@@]2(c3cc(C#CCCO)ccc31)[C@H](c1ccc(O)cc1)N1[C@H](c3ccccc3)[C@H](c3ccccc3)OC(=O)[C@H]1[C@@H]2C(N)=O` the composite z-score was -0.0967. `CC(C)(C)N1CC=CC23O[C@@H]4/C=C\CCCOC(=O)C4[C@H]2C(=O)N(CCO)[C@@H]3C1=O` (some centres undefined) gave a composite z-score of -0.36.

Test: small-molecule binders of probe aNOTCH2, primary screen, biochemical, small-molecule microarray, 635/667 nm fluorescence (AID 1121);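 note: score merges feature fluorescence read at 667 nm with its signal to noise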
Conditions: higher = more signal
`COc1cc(CO)ccc1OC(C)=O` gave a composite z-score of 0.0275. Compound `COc1ccc(C#Cc2ccc3c(c2)[C@]2(C(=O)N3)[C@H](c3ccc(O)cc3)N3[C@H](c4ccccc4)[C@H](c4ccccc4)OC(=O)[C@H]3[C@@H]2C(=O)N2CCCCCCC2)cc1` has a composite z-score of 0.939. With `CN1C=C(C(=O)OCCS(C)(=O)=O)C(C(=O)OCCS(C)(=O)=O)=CC(CCCO)=CC1C1CC1` (centres undefined) the composite z-score was -0.108. In the case of `COCCOC(=O)N1C(=O)[C@@]2(c3cc(C#CCC(C(=O)OC)C(=O)OC)ccc31)[C@H](c1ccc(O)cc1)N1[C@H](c3ccccc3)[C@H](c3ccccc3)OC(=O)[C@H]1[C@@H]2C(N)=O`, the composite z-score is reported as 0.0232. For `COc1ccc(NN2C(C(O)c3ccc(OC)c(OCc4ccccc4)c3)C=CC3C(=O)N(C4CCCCC4)C(=O)C32)cc1` (centres undefined), the composite z-score was -0.122. For `CC(C)N1CC=CC23O[C@@H]4C=CCOC(=O)[C@@H]4[C@H]2C(=O)N(CCO)[C@@H]3C1=O` (some centres undefined), the composite z-score was -0.14. `O=C1c2ccccc2[C@@]2(Cc3ccccc3N(Cc3ccccc3)C2=O)[C@H](c2ccc(CO)cc2)N1C1CCCCC1` showed a composite z-score of -0.14. Work on `CO[C@H]1O[C@H](CO)[C@@H](OC(=O)Nc2ccc3c(c2)OCO3)[C@H](OC(=O)Nc2ccccc2)[C@H]1OC(=O)Nc1ccccc1` yielded a composite z-score of -0.102. With `CC(C)C[C@@H]1NC(=O)[C@@H]2C[C@H](C(=O)NCCCCCC[N+](C)(C)C)[C@H](c3ccc(O)cc3)N2C1=O` the composite z-score was -0.189. Work on `N#Cc1ccc(NN2C(C(O)C3CCCCC3)C=CC3C(=O)N(c4ccccc4)C(=O)C32)cc1` (centres undefined) yielded a composite z-score of 0.0636. Compound `O=c1oc(-c2ccccc2)nc2cc(Br)ccc12` has a composite z-score of -0.0984. For `COC(=O)[C@@]1(Cc2ccc(OC)cc2)[C@H]2c3cc(C(=O)N(C)C)n(Cc4c(OC)[nH]cc(C)c4=O)c3C[C@H]2CN1C(=O)c1ccccc1`, the composite z-score was 0.107. In the case of `CC(C)NC(=O)[C@@H]1c2ccccc2C(=O)N(Cc2ccccc2)[C@H]1c1ccc(CO)cc1`, the composite z-score is reported as -0.0638. With `O=C1C=CC(=O)[C@@H]2CC(COc3ccccc3)=C3[C@@H](CCc4ccccc4)OB(O)C[C@@H]3[C@H]12` the composite z-score was -0.219. Compound `C=CCC(OC(C)=O)[C@@H]1[C@@H](N(Cc2cccc3ccccc23)C(=O)c2cccc3ccccc23)c2cc(OCCCO)ccc2N1C(=O)c1ccc2ccccc2n1` (some centres undefined) has a composite z-score of -0.0323. With `O=C1[C@]2(CO)C=C(Br)[C@@H](C[C@@H]2c2ccccc2)[C@@]12CO2` the composite z-score was -0.16. Compound `COCC1=C2[C@@H](CCc3ccccc3)OB(O)C[C@@H]2[C@@H]2C(=O)N(Cc3ccccc3)C(=O)[C@@H]2C1` has a composite z-score of -0.14. With `CCOC(=O)C1=CC[C@@H](c2ccccc2)N(S(=O)(=O)c2ccc(C)cc2)[C@H]1C(=O)OCC` the composite z-score was 0.144. Compound `Cc1ccccc1C(O)C1C=CC2C(=O)N(C)C(=O)C2N1Nc1ccccc1` (centres undefined) has a composite z-score of -0.0168. For `C=CCC(OC(C)=O)[C@@H]1[C@@H](N(Cc2ccc(-c3ccccc3)cc2)C(=O)Cc2ccc(OC)cc2)c2cc(OCCCO)ccc2N1C(=O)c1ccc2ccccc2n1` (some centres undefined), the composite z-score was -0.182. For `CCN(CC)c1ccc(N2CC=CC34O[C@@H]5C=CCCOC(=O)C5[C@H]3C(=O)N(CCCCCO)[C@@H]4C2=O)cc1` (some centres undefined), the composite z-score was 0.396. `C[C@]1(C(=O)NCc2ccccc2)c2ccccc2C(=O)N(Cc2ccc(OC(F)(F)F)cc2)[C@H]1c1ccc(CO)cc1` showed a composite z-score of -0.103. `CC(=O)Nc1cc(Br)ccc1C(=O)O` gave a composite z-score of -0.0502. With `COC(=O)C[C@H]1O[C@]2(C(=O)N(Cc3ccccc3)c3ccc(NC(C)=O)cc32)[C@@H](C)[C@@H]1[Si](C)(C)c1ccc(OC)cc1` the composite z-score was -0.13. With `COCCOC(=O)N1C(=O)[C@@]2(c3cc(C#CCC(C(=O)OC)C(=O)OC)ccc31)[C@H](C(=O)N1CCN(c3ncccn3)CC1)[C@H]1C(=O)O[C@H](c3ccccc3)[C@H](c3ccccc3)N1[C@@H]2c1ccc(OCCO)cc1` the composite z-score was -0.14. Work on `O=c1cccc(C=Cc2ccccc2)o1` yielded a composite z-score of -0.126. Compound `CCCCC(CC)C(O)C1C=CC2C(=O)N(c3ccccc3)C(=O)C2N1Nc1ccccc1` (centres undefined) has a composite z-score of -0.122. For `COc1ccc([Si](C)(C)[C@@H]2[C@@H](CC(=O)N(CCO)Cc3ccccc3)O[C@]3(C(=O)N(C)c4ccccc43)[C@H]2C)cc1`, the composite z-score was 0.0022. `CC(C)C[C@@H]1NC(=O)[C@H]2C[C@@H](C(=O)NCCCCCNC(=O)CS)[C@@H](c3cccc(OCCO)c3)N2C1=O` showed a composite z-score of -0.0358. Work on `O=C(OCCF)C1=CCC(c2cccc(Cl)c2)O1` (centres undefined) yielded a composite z-score of -0.199. `O=C(O)[C@@]1(Cc2ccccc2)N=C(c2ccc(OCCCO)cc2)O[C@H]1c1ccccc1` showed a composite z-score of -0.147. Work on `CO[C@H]1O[C@H](CO)[C@@H](OC(=O)Nc2ccc(Oc3ccccc3)cc2)[C@H](OC(=O)Nc2ccccc2)[C@H]1OC(=O)Nc1ccccc1` yielded a composite z-score of -0.0064. Compound `O=C(CS)NCCCCCCNC(=O)[C@H]1C[C@H]2C(=O)NCC(=O)N2[C@H]1c1ccc(O)cc1` has a composite z-score of -0.14. Work on `COCCOC(=O)N1C(=O)[C@@]2(c3cc(C#CCCO)ccc31)[C@H](c1ccc(O)cc1)N1[C@H](c3ccccc3)[C@H](c3ccccc3)OC(=O)[C@H]1[C@@H]2C(N)=O` yielded a composite z-score of -0.0956. With `CC(C)(C)N1CC=CC23O[C@@H]4/C=C\CCCOC(=O)C4[C@H]2C(=O)N(CCO)[C@@H]3C1=O` (some centres undefined) the composite z-score was -0.204.
